From PubChem BioAssay (Tox21)
Results filed as inconclusive are left out. Activity calls are given as the source filed them. Unless noted, calls follow the shape of the full dose curve.

Key:
[1] = Nuclear factor erythroid 2-related factor 2/antioxidant responsive element (Nrf2/ARE) small molecule agonists: qHTS cell viability counter screen in human keratinocytes (AID 1919968; active = well fitted curve in the direction sought with a large enough effect in the repeat runs; an effect the other way counts as inactive or inconclusive; also: nearly all actives have a fitted effect of over 55% in size)
In short: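 Cells of the KeratinoSens line were plated at 1,500 per well and left for 5 h before compound transfer from DMSO stocks. After a 23 h incubation (37 C, 5% CO2), CellTiter-Fluor was added. Signal was taken as fluorescence intensity 1 h later.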

[2] = Nuclear factor erythroid 2-related factor 2/antioxidant responsive element (Nrf2/ARE) small molecule agonists: luciferase reporter gene qHTS assay in human keratinocytes (AID 1919969); also: nearly all actives have a fitted effect of over 35% in size
[3] = target: Gonadotropin-releasing hormone receptor (Homo sapiens) (UniProt P30968); test: Human gonadotropin-releasing hormone receptor (GnRHR) small molecule agonists, calcium flux assay in GnRHR-HEK293 cells (AID 1920063); also: nearly all actives have a fitted effect of over 35% in size
In short: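 Compounds dissolved in DMSO are pin-transferred onto dye-loaded GnRHR-HEK293 cells, which were seeded 18 h before at 37 C/5% CO2. Calcium signal is read as fluorescence intensity at 1 s intervals for 3 min.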

[4] = target: KiSS-1 receptor (Homo sapiens) (UniProt Q969F8); test: Human kisspeptin (KISS1R) small molecule agonists, calcium flux assay in KISS1R-HEK293 cells (AID 1920064; active = well fitted curve in the direction sought with a large enough effect in the repeat runs; an effect the other way counts as inactive or inconclusive)
In short: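 Cell line: HEK293, stable human KISS1R. Dye loading 1 h at 37 C after 18 h culture. Read: kinetic fluorescence, 480/540 nm, 3 min at 1 s intervals.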

[5] = G protein-coupled receptor (GPCR) small molecule agonists, calcium flux assay: HEK293 wild type cell line counter screen (AID 1920065)
In short: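 Tox21 10K compounds, 15 concentrations each in triplicate, pin-transferred in DMSO onto dye-loaded cells; kinetic read at 480/540 nm for 3 min, 1 s intervals.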

[6] = p53 small molecule agonists, cell-based qHTS assay with human liver microsomes (AID 1963577);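 also: p53 response element beta-lactamase reporter cells with liver microsomes plus NADPH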
In short: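 p53RE-bla cells; 5 h settle, 37 C/5% CO2; cpd + HLM 0.5 mg/mL + NADPH 0.5 mg/mL (final); 16 h 37 C; LiveBLAzer 2 h RT dark; fluorescence readout.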

[7] = p53 small molecule agonists, cell-based qHTS assay with rat liver microsomes (AID 1963578)
In short: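 Rat liver microsome activation: microsomes 0.5 mg/mL, NADPH 0.5 mg/mL final; p53RE-bla cells, 16 h 37 C; LiveBLAzer readout, 2 h RT dark.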

[8] = p53 small molecule agonists, cell-based qHTS assay with rat liver microsomes: qHTS cell viability counter screen (AID 1963580); also: nearly all actives have a fitted effect of over 45% in size
In short: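 Cytotoxicity counter screen: intracellular ATP read by CellTiter-Glo luminescence in the p53 reporter wells. HCT-116 p53RE-bla cells were treated for 16 h at 37 C alongside rat liver microsomes and NADPH, each 0.5 mg/mL final.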

[9] = p53 small molecule agonists, cell-based qHTS assay: qHTS cell viability counter screen (AID 1963581); also: nearly all actives have a fitted effect of over 45% in size
In short: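 ATP content measured by luminescence in HCT-116 p53RE-bla cells treated 16 h at 37 C, same wells as the reporter screen.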

[10] = p53 small molecule agonists, cell-based qHTS assay (AID 1963582; active = well fitted activation curve with a large enough effect in the signal ratio in the repeat runs, not every such curve was filed as active; the % refers to the signal ratio)
In short: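 16 h compound exposure (37 C) of p53 response element–bla cells, preceded by 5 h recovery at 37 C/5% CO2; read-out via LiveBLAzer B/G FRET substrate, 2 h RT, fluorescence intensity.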

[11] = target: 5-hydroxytryptamine receptor 2A (Homo sapiens) (UniProt P28223); test: 5-hydroxytryptamine receptor 2A (HTR2A) small molecule agonists, cell-based qHTS assay (AID 1963587); also: nearly all actives have a fitted effect of over 30% in size
In short: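 Kinetic calcium-flux fluorescence (2 min, 1 sec intervals) after compound addition in agonist mode. HTR2A-CHO cells were cultured 18 h, then dye-loaded 1 h at 37 C.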

[12] = target: Beta-2 adrenergic receptor (Homo sapiens) (UniProt P07550); test: Adrenergic beta2 receptor (ADRB2) small molecule antagonists, cell-based qHTS assay (AID 1963592); also: series mostly up to about 92 µM; nearly all actives have a fitted effect of over 50% in size
In short: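 Assay format: CHO-ADRB2 cells, 18-20hr seeding at 37C/5% CO2, then compound plus 1nM isoproterenol agonist mix for 0.5hr RT. Homogeneous time-resolved fluorescence cAMP detection after 1hr, expressed as 665/615 nm ratio.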

[13] = target: D(2) dopamine receptor (Homo sapiens) (UniProt P14416); test: Dopamine D2 receptor (DRD2) small molecule agonists, cell-based qHTS assay (AID 1963594); also: nearly all actives have a fitted effect of over 35% in size
In short: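 cAMP accumulation in DRD2-HEK293 cells measured by HTRF after 1 h detection; compounds added 10 min before NKH477 (200nM […]) forskolin-analogue stimulation, 30 min at room temperature, with Ro20-1724 present at 0.1 mM final.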

[14] = target: D(2) dopamine receptor (Homo sapiens) (UniProt P14416); test: Dopamine D2 receptor (DRD2) small molecule antagonists, cell-based qHTS assay (AID 1963595; active = well fitted inhibition curve with a large enough effect in the signal ratio in the repeat runs, with a control signal flat; the % refers to the signal ratio)
In short: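 Stable D2 receptor HEK293 line, 24 h after seeding. Compound preincubated 10 min, then quinpirole (12 nM) with forskolin analogue NKH477 (200 nM), 30 min, room temperature. Detection by time-resolved FRET of cAMP.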

[15] = cAMP Responsive Elements (CRE) small molecule agonists, cell-based qHTS assay (AID 1963590)
In short: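 HEK 293T cells stably bearing CRE-bla were plated at 2,000 cells per well and rested 18 h. Compounds, positive controls or DMSO were added for 3 h at 37 C. LiveBLAzer B/G substrate was then loaded for 2 h at room temperature.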

[16] = cAMP Responsive Elements (CRE) small molecule antagonists, cell-based qHTS assay (AID 1963591; active = well fitted inhibition curve with a large enough effect in the signal ratio in the repeat runs, not every such curve was filed as active; the % refers to the signal ratio)
In short: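 First, CRE-bla HEK293T cells settled 18 h at 37 C. Next, compound and 0.25 uM final NKH477 were applied for 3 h. Last, LiveBLAzer B/G substrate was loaded for 2 h at room temperature.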

[17] = target: 5-hydroxytryptamine receptor 2A (Homo sapiens) (UniProt P28223); test: 5-hydroxytryptamine receptor 2A (HTR2A) small molecule antagonists, cell-based qHTS assay (AID 1963586); also: nearly all actives have a fitted effect of over 45% in size
In short: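 CHO cells stably expressing human HTR2A were plated for 18 h at 37 C, then loaded with calcium dye for 1 h. Compounds were preincubated 5 min at room temperature before DOI (4 nM solution) was added. Kinetic fluorescence was read for 3 min.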

[18] = target: Muscarinic acetylcholine receptor M1 (Homo sapiens) (UniProt P11229); test: Cholinergic receptor muscarinic 1 (CHRM1) small molecule antagonists, cell-based qHTS assay (AID 1963588); also: nearly all actives have a fitted effect of over 40% in size
In short: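 Compounds were tested at 15 concentrations in three independent runs. Dye-loaded CHRM1-CHO cells were exposed 5 min at room temperature before stimulation by acetylcholine added at 50nM. Intracellular calcium was read kinetically on FDSS for 3 min.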

[19] = target: Muscarinic acetylcholine receptor M1 (Homo sapiens) (UniProt P11229); test: Cholinergic receptor muscarinic 1 (CHRM1) small molecule agonists, cell-based qHTS assay (AID 1963589); also: nearly all actives have a fitted effect of over 35% in size
In short: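 Homogeneous fluorescence calcium flux, agonist mode. Human M1-expressing CHO cells; compound dosed at 15 concentrations, three independent runs; signal sampled every 1 sec.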

Measured: Potency

Sequence of KiSS-1 receptor (Homo sapiens) (Q969F8 whole entry, looked up): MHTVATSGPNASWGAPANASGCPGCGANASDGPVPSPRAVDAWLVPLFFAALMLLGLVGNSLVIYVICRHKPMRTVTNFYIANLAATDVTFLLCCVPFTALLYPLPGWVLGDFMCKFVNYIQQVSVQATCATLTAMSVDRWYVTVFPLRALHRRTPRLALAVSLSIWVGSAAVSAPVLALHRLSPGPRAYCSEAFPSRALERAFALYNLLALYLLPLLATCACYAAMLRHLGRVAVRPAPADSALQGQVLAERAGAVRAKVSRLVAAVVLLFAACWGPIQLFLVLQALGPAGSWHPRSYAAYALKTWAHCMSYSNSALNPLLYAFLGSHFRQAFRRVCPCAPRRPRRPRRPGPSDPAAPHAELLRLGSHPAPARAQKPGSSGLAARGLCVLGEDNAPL
Sequence of Gonadotropin-releasing hormone receptor (Homo sapiens) (P30968 whole entry, looked up): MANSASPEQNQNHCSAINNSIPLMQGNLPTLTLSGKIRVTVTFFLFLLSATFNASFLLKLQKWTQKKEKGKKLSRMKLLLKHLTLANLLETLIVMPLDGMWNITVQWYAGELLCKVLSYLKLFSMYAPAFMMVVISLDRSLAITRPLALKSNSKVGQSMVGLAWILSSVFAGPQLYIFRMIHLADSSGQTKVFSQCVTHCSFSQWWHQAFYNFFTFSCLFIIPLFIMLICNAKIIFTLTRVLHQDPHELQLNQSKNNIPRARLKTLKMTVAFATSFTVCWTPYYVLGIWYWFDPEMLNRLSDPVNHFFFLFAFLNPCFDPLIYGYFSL
Sequence of 5-hydroxytryptamine receptor 2A (Homo sapiens) (P28223 whole entry, looked up): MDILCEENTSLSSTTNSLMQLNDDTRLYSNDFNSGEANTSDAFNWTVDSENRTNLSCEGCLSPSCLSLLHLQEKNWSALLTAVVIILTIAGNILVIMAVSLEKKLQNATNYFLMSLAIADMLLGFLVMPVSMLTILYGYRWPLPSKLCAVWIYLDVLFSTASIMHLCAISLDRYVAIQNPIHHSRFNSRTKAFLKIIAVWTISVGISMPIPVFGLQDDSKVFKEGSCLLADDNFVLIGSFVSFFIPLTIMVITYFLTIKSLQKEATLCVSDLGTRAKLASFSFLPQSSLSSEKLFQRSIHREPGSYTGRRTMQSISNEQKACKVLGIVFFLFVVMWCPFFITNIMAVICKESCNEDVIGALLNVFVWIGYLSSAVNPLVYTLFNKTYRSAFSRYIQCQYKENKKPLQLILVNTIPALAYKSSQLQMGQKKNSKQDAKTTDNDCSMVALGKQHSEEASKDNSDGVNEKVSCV
Sequence of Muscarinic acetylcholine receptor M1 (Homo sapiens) (P11229 whole entry, looked up): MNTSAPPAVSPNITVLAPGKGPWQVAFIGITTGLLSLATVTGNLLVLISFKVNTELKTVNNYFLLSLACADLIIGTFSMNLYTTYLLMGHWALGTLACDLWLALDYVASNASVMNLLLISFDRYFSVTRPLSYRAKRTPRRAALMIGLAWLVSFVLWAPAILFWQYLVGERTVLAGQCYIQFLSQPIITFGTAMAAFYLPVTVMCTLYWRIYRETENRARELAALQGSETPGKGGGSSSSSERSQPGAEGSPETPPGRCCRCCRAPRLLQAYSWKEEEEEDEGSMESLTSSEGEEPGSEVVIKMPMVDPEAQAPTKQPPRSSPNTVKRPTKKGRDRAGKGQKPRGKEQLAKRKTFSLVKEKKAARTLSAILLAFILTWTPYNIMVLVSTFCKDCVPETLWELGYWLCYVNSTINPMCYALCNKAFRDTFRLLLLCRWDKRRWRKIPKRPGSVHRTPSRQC
Sequence of Beta-2 adrenergic receptor (Homo sapiens) (P07550 whole entry, looked up): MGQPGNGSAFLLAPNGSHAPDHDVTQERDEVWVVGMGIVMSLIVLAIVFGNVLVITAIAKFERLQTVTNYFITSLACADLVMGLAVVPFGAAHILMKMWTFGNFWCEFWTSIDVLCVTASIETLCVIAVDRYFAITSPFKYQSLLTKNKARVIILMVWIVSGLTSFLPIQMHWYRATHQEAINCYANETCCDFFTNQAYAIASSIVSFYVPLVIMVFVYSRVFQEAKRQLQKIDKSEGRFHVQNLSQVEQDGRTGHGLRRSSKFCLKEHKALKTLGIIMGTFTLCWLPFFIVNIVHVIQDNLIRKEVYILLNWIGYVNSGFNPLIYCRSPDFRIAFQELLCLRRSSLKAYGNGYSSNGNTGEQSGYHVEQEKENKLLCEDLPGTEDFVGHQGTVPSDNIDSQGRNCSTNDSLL
Sequence of D(2) dopamine receptor (Homo sapiens) (P14416 whole entry, looked up): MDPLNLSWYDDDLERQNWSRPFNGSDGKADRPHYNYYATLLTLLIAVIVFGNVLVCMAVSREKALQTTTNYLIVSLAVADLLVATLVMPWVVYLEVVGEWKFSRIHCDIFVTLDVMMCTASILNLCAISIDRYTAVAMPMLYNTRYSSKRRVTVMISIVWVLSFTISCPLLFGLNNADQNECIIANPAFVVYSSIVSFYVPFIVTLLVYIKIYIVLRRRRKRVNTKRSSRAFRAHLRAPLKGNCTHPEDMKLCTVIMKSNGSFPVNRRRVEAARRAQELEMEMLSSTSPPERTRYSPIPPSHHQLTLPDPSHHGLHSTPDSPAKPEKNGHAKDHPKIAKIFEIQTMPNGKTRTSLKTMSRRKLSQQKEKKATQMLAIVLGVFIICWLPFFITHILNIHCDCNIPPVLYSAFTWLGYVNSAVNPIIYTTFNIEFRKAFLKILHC

CCOc1ccccc1N
not listed: [15] | [16] | [17] | [18] | [19]
inactive: all other assays above

COc1cc(NS(=O)(=O)c2ccc(N)cc2)nc(OC)n1
not listed: [11] | [17] | [18] | [19]
inactive: all other assays above

CC(C)(O)c1ccc(CNC(=O)c2cccnc2Oc2ccc(F)cc2)cc1
not listed: [15] | [16]
inactive: all other assays above

O=c1c(O)c(-c2ccc(O)cc2O)oc2cc(O)cc(O)c12
not listed: [13] | [14] | [15] | [16]
inactive: all other assays above

O=C(O)c1cccc(O)c1
not listed: [14] | [17]
inactive: all other assays above

O=C(CCN1CCC(c2ccccc2)C1)c1ccc2c(c1)OCCO2 (stereo not drawn)
not listed: [14] | [16] | [19]
inactive: all other assays above

O=C1c2ccccc2C(=O)C1c1ccc(Br)cc1
not listed: [12] | [15] | [16]
inactive: all other assays above

O=C(CCCCCCCCC#CI)Oc1ccccc1
not listed: [15]
inactive: all other assays above
